Hits are enriched below; roughly 19% of the tested compounds scored in any of these assays.
Chronic BCR inh: blocks chronic active B-cell receptor signaling; ABC-DLBCL IkBa-CBG/CBR reporter, luminescence ratio, 4 h; Potency, µM (doses to about 46.1 µM), for inactives: top-dose activity change, negative = inhibition, hits mostly inhibitors; actives 0.05% (n = 340,000); AID 493014; active = well fitted inhibition curve with a large enough effect in the signal ratio, with a control signal flat, not every such curve was filed as active; inconclusive = small, poorly fitted or top-dose-only effect, or effect the other way, or a change in a side signal; the % refers to the signal ratio;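 also: potency is read from the fitted curve at half-maximal effect; plate controls were basal doxycycline-induced cells for no effect and cells given 10 µM MG132 for full effect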
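TMD8 human ABC-DLBCL cells with doxycycline-inducible IκBα–green luciferase fusion and unfused red luciferase, in 0.5% FBS medium; compounds up to 46 uM, 4 h at 37C. Green/red luminescence ratio, filter-overlap corrected, fitted to concentration-response curves.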
DT40 TDP1 no CPT: qHTS for Inhibitors of human tyrosyl-DNA phosphodiesterase 1 (TDP1): qHTS in cells in absence of CPT | DT40 Tdp1-/- hTDP1 cells, no CPT, ATP luminescence, 48 h | Potency, µM (top dose mostly 46.2 µM), for inactives: at the top dose activity change, negative = growth inhibition, usual class: inhibitors | actives 15% (n = 420,000) | AID 686978, 2013; also: potency is read from the fitted curve at half-maximal effect; % is scaled to controls: 0 for no effect and ±100 for the full control effect; nearly all actives have a fitted effect of over 55% in size
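Compound effects on proliferation are scored in DT40 Tdp1-/-;hTDP1 cells in the absence of CPT. ATP levels (CellTiter-Glo luminescence) are recorded after a ≥48 hr, 37 °C incubation.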
MCF10A rerep: inducers of DNA re-replication in MCF 10A breast cells; AID 624296; actives 2.9% (n = 350,000); MCF 10A DNA re-replication, Hoechst nuclear intensity, 48 h; Potency, µM (highest dose often 46.1 µM), inactives show at the top dose activity, positive = re-replication, usual class: activators; also: potency is read from the fitted curve at half-maximal effect; % of control where 0% means no effect; nearly all actives have a fitted effect of over 50% in size
IL-1B inflam inh: blocks inflammasome-driven IL-1 beta release. actives 4.7% (n = 360,000). AID 743279. THP-1 LPS/ATP IL-1B secretion, AlphaLISA, 16 h; hits give low values. activity change, % at 57.5 µM; in the data active = activity change below about -50%; inconclusive = mostly about -30% to -49%; also: % is scaled to controls: 0 for no effect and ±100 for the full control effect
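THP-1 cells pretreated 1 hr with compounds (up to 57.5 uM final), then stimulated with LPS (250 ng/mL final) plus ATP (1.25 mM final); secreted IL-1B measured by AlphaLISA after 16 hr, decreased signal indicating inhibition.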
SW480 rerep: DNA re-replication induction in SW480 cells. SW480 DNA re-replication, Hoechst DNA content imaging, 48 h. Potency, µM (doses to about 46.1 µM), without a hit: top-dose re-replication activation, hits mostly activators. actives 1.8% (n = 340,000). AID 624297; also: potency is read from the fitted curve at half-maximal effect; % of control where 0% means no effect; nearly all actives have a fitted effect of over 55% in size
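250 cells/well; 23 nL cpd via pin tool; 48 hr, 37 C, 5% CO2; Hoechst 40 min; imager read of total nuclear intensity, ex 405/em 500-530 nm.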
TDP1 cell CPT: DT40-hTDP1 cell growth loss with CPT; chicken DT40 Tdp1-/-;hTDP1 cells + 20 nM CPT, ATP luminescence, 48 h; Potency, µM (titrated, usually from 46.2 µM), without a hit: at the top dose activity change, negative = growth inhibition, most hits filed as inhibitors; actives 12% (n = 420,000); also: potency is read from the fitted curve at half-maximal effect; % is scaled to controls: 0 for no effect and ±100 for the full control effect; nearly all actives have a fitted effect of over 55% in size
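Cell growth measured by CellTiter-Glo luminescence after a minimum 48 h, 37 C compound exposure with 20 nM CPT in Tdp1-knockout DT40 cells stably expressing hTDP1, seeded 400/well; qHTS titration format.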
* hit, by the source's call; ? = inconclusive; . = no result shown; ! = not confirmed by another sample; [ ] = remark or other dose. Unless noted, calls follow the shape of the dose curve; as a rule, active = well fitted curve in the direction sought with a large enough effect; inconclusive = small, poorly fitted or top-dose-only effect, or another doubt; inactive = no such curve, though single readings can be large; an effect the other way counts as inactive or inconclusive.

SMILES	Chronic BCR inh	DT40 TDP1 no CPT	MCF10A rerep	IL-1B inflam inh	SW480 rerep	TDP1 cell CPT
CN(C)c1ccc(CC(=O)N2CCCCC2c2cc(C(=O)Nc3ccccc3)no2)cc1 (configuration not stated)	.	26µM*	.	0	.	21µM*
O=C(NCc1ccco1)C1CC(c2ccc(Cl)c(Cl)c2)=NO1 (configuration not stated)	7%	8.2µM*	?	21	-4%	13µM*
Cc1ccc(S(=O)(=O)c2[nH]c(-c3ccccc3)nc2SC(C)C(=O)O)cc1 (configuration not stated)	.	?	.	.	.	1%
O=C(C[C@H]1C/C=C\C[C@H](NC(=O)OCC2c3ccccc3-c3ccccc32)C(=O)O[C@H](c2ccccc2)CNC1=O)N[C@H](CO)Cc1ccccc1	?	3.7µM*	28%	24	12%	3.3µM*
Nc1nc(Cl)nc2c1ncn2C1CCC(CO)O1 (configuration not stated)	.	1.5µM*	.	39	.	1µM*
Cc1cc(C(=O)c2ccc(Cl)cc2)c(NC(=O)CCl)s1	-1%	7.3µM*	21µM*	-117*	?	8.2µM*
O=C(NC12CC3CC(CC(C3)C1)C2)c1cc2nc(-c3ccco3)cc(C(F)(F)F)n2n1	9%	26µM*	3.7µM*	-15	15µM*	21µM*
O=C(COC(=O)/C=C/c1ccc([N+](=O)[O-])cc1)NCC1CCCCC1	0%	3%	4%	20	-5%	-11%
CC(OC(=O)c1ccc(F)c(S(=O)(=O)N2CCOCC2)c1)C(=O)NC1CCCC1 (configuration not stated)	0%	-11%	-1%	6	-2%	5%
CCN(CC)C(=O)C1=C(C)N(Cc2ccccc2)C(=O)C(CC(=O)NC2CCCCC2)C1 (configuration not stated)	.	-22%	.	7	.	-23%
Cc1ccc(Nc2c([N+](=O)[O-])c(=O)n(C)c3ccccc23)cc1C	?	?	24%	1	?	?
CCC(=O)c1ccc(OCC(O)Cn2nnc3ccccc32)cc1 (configuration not stated)	?	-21%	7%	13	-8%	-8%
O=C1CCC2(CCCC2)c2ccccc21	.	5%	.	8	.	-5%
Cc1c(C#N)c(O)n(CCO)c(=O)c1N=Nc1ccc2c(c1)COC2=O	?	?	?	-57*	12%	-10%
COCCNc1nc(-c2cc(F)ccc2C)c2sc(-c3ccccc3)cc2n1	.	15µM*	.	-82*	.	26µM*
O=C(CCS(=O)(=O)c1ccc(Br)s1)Nc1c(F)cccc1F	.	-23%	.	.	.	-17%
CN(C1CCCCC1)S(=O)(=O)c1ccc(NC(=O)C2CCCCC2)cc1	-6%	21µM*	?	-9	4%	16µM*
Cc1cc(NC(=O)COC(=O)CCS(=O)(=O)c2ccc(C)c(C)c2)no1	?	-20%	-7%	-12	-1%	-10%
CC12CCC(=O)N1C(C(=O)Nc1ccc(S(=O)(=O)N3CCCCC3)cc1)CS2 (configuration not stated)	0%	-4%	0%	0	-4%	-13%
Cc1ccccc1NC1=C/C(=N\S(=O)(=O)c2ccc(C(=O)O)cc2)c2ccccc2C1=O	?	18µM*	2.1µM*	-90*	?	16µM*
Cc1ccc(C(=O)O)cc1N1C(=O)c2cccc3c([N+](=O)[O-])ccc(c23)C1=O	?	6.5µM*	18µM*	0	?	6.5µM*
COc1ccccc1-c1noc(CCC(=O)Nc2cccnc2)n1	.	?	.	30	.	-28%
NC(=S)N/N=C/c1coc2c(ccc3ccccc32)c1=O	?	-1%	-4%	1	16%	-15%
Cc1c(Cl)cccc1NC(=O)C1CCCN(c2nnc(-n3c(C)ccc3C)s2)C1 (configuration not stated)	.	16µM*	.	.	.	?
COCCOC(=O)c1c(NC(=O)CN2CCc3ccccc32)sc(C(N)=O)c1C	2%	-15%	-3%	28	27%	?
SMILES	Chronic BCR inh	DT40 TDP1 no CPT	MCF10A rerep	IL-1B inflam inh	SW480 rerep	TDP1 cell CPT
COc1cc2cc(C(=O)Nc3ccc4c(c3)OCCO4)[nH]c2cc1OC	3%	?	0%	-10	0%	18%
O=C(NCCCN1CCOCC1)c1cnn(-c2ncc3c(n2)-c2ccccc2CC3)c1C1CC1	.	-15%	.	.	.	-2%[9.04 µM]
CCN1C(=O)[C@H]2[C@H]3CN=C(SC)N3[C@@](Cc3ccccc3)(C(=O)OC)[C@H]2C1=O	-1%	10%	20%	4	0%	-5%
CC(Sc1nc2ccccc2c(=O)n1C)C(=O)N(C)C1CCCCC1 (configuration not stated)	?	7.3µM*	?	3	-5%	10µM*
O=[N+]([O-])c1ccc(N=NN(CCO)CCO)cc1	1%	-8%	10%	6	23µM*	-14%
Cc1ccc2nc(NC(=O)Cc3cccs3)sc2c1	?	-18%	21%	-8	-1%	?
CCc1ccc(NS(=O)(=O)c2cc3c(cc2C)n(C)c(=O)c(=O)n3C)cc1	10%	13µM*	12%	0	-3%	15µM*
COc1ccc(N2Cc3ccc(OC)c(OC)c3C2=O)cc1	?	-7%	7%	-13	-16%	-4%
COC(=O)[C@@H]1CCCN1Cc1ccc2c(c1)CN(Cc1ccc(OC)c(C)c1)CCO2	.	-11%	.	.	.	-1%[9.04 µM]
Cn1c(=O)c2sccc2n2c(CCCC(=O)NCc3ccccc3)nnc12	-13%	-20%	.	.	.	-27%
